PMC11062922 (Nature Chemical Biology, 2023)
Where two headings read alike, the source gives them in different places.

Legend:
Parameters in all cases: species or system human, MV4-11 + K-562 + COLO205 + SK-N-BE2 + OVCAR-8
[1] = tested on: ABL1; conditions: read-out: apparent Kd, n = 1
[2] = tested on: HCK; conditions: read-out: apparent Kd, n = 1
[3] = tested on: MAPK8; conditions: read-out: apparent Kd, n = 1
[4] = tested on: PRKAA2; conditions: read-out: apparent Kd, n = 1
[5] = tested on: PTK6; conditions: read-out: apparent Kd, n = 1
[6] = tested on: RIOK2; conditions: read-out: apparent Kd, n = 1
[7] = tested on: SRC; conditions: read-out: apparent Kd, n = 1
[8] = tested on: STK3; conditions: read-out: apparent Kd; compound concentrations:100 nM and 1000 nM (sheet 'Samples'); n = 1
[9] = tested on: YES1; conditions: read-out: apparent Kd, n = 1
[10] = tested on: EPHA2; conditions: read-out: apparent Kd, n = 1
[11] = tested on: EPHB2; conditions: read-out: apparent Kd, n = 1
[12] = tested on: EPHB4; conditions: read-out: apparent Kd, n = 1
[13] = tested on: PHKG2; conditions: read-out: apparent Kd, n = 1
[14] = tested on: PRKX; conditions: read-out: apparent Kd, n = 1
[15] = tested on: CSNK1A1; conditions: read-out: apparent Kd, n = 1
[16] = tested on: CSNK1E; conditions: read-out: apparent Kd, n = 1
[17] = tested on: ROCK2; conditions: read-out: apparent Kd; compound concentrations:100 nM and 1000 nM (sheet 'Samples'); n = 1
[18] = tested on: CDK17; conditions: read-out: apparent Kd; compound concentrations: 100 nM and 1000 nM (sheet 'Samples'), CATDS: 6.8555901877920197E-3; n = 1
[19] = tested on: TNIK; conditions: read-out: apparent Kd; compound concentrations: 100 nM and 1000 nM (sheet 'Samples'), CATDS: 6.3415403729181101E-3; n = 1
[20] = compound concentrations:100 nM and 1000 nM (sheet 'Samples')

With `CNC(=O)c1ccccc1Nc1nc(Nc2ccc(N3CCOCC3)cc2)ncc1Cl.Cl` [GSK1576028A] the potency estimated from few doses [1, 20] was 1640 nM, the potency estimated from few doses [2, 20] was 676 nM and the potency estimated from few doses [3, 20] was 88.4 nM. For the same compound, the potency estimated from few doses [4, 20] was 688 nM, the potency estimated from few doses [5, 20] was 297 nM and the potency estimated from few doses [6, 20] was 2140 nM. For the same compound, the potency estimated from few doses [7, 20] was 1280 nM, the potency estimated from few doses [8] was 1270 nM and the potency estimated from few doses [9, 20] was 322 nM.

For `CN1C[C@@H]2Cn3c(c(C4=C(c5cn(C)c6ccccc56)C(=O)NC4=O)c4ccccc43)C[C@H]2C1.Cl` [RO0320234-001], the potency estimated from few doses [1, 20] was 93.7 nM, the potency estimated from few doses [10, 20] was 59.7 nM and the potency estimated from few doses [11, 20] was 52.9 nM. The potency estimated from few doses [12, 20] was 15.9 nM, the potency estimated from few doses [2, 20] was 317 nM and the potency estimated from few doses [13, 20] was 2180 nM. The potency estimated from few doses [4, 20] was 448 nM, the potency estimated from few doses [14, 20] was 925 nM and the potency estimated from few doses [5, 20] was 970 nM. The potency estimated from few doses [7, 20] was 120 nM and the potency estimated from few doses [9, 20] was 97.8 nM.

Compound `CCOC(=O)N1CCC(n2cnc(-c3ccc(F)cc3)c2-c2ccnc(N)n2)CC1` [SB-219952] has a potency estimated from few doses ([1]; compound concentrations: 100 nM and 1000 nM (sheet 'Samples'), CATDS: 8.9388068544210691E-3) of 1180 nM, a potency estimated from few doses ([15]; compound concentrations: 100 nM and 1000 nM (sheet 'Samples'), CATDS: 5.7270515376472299E-2) of 44.2 nM and a potency estimated from few doses ([16]; compound concentrations: 100 nM and 1000 nM (sheet 'Samples'), CATDS: 8.1899018563860101E-2) of 27.3 nM. For the same compound, the potency estimated from few doses ([10]; compound concentrations: 100 nM and 1000 nM (sheet 'Samples'), CATDS: 1.0740036537242301E-2) was 726 nM, the potency estimated from few doses ([11]; compound concentrations: 100 nM and 1000 nM (sheet 'Samples'), CATDS: 1.57002336523176E-2) was 329 nM and the potency estimated from few doses ([12]; compound concentrations: 100 nM and 1000 nM (sheet 'Samples'), CATDS: 1.53468623139909E-2) was 344 nM. It also gave a potency estimated from few doses ([2]; compound concentrations: 100 nM and 1000 nM (sheet 'Samples'), CATDS: 1.02495423413253E-2) of 814 nM, a potency estimated from few doses ([3]; compound concentrations: 100 nM and 1000 nM (sheet 'Samples'), CATDS: 8.8818893864712808E-3) of 1210 nM and a potency estimated from few doses ([13]; compound concentrations: 100 nM and 1000 nM (sheet 'Samples'), CATDS: 9.7897546431884499E-3) of 916 nM. The potency estimated from few doses ([4]; compound concentrations: 100 nM and 1000 nM (sheet 'Samples'), CATDS: 1.0917376994103299E-2) was 698 nM, the potency estimated from few doses ([5]; compound concentrations: 100 nM and 1000 nM (sheet 'Samples'), CATDS: 1.0027639490301001E-2) was 861 nM and the potency estimated from few doses ([7]; compound concentrations: 100 nM and 1000 nM (sheet 'Samples'), CATDS: 1.0314047860945599E-2) was 802 nM. For the same compound, the potency estimated from few doses ([9]; compound concentrations: 100 nM and 1000 nM (sheet 'Samples'), CATDS: 1.05685479515238E-2) was 755 nM.

With `CCn1c(-c2nonc2N)nc2c(C#CC(C)(C)O)nc(OCCN)cc21.CCn1c(-c2nonc2N)nc2c(C#CC(C)(C)O)nc(OCCN)cc21.Cl.Cl` [GSK902056A] the potency estimated from few doses [14, 20] was 176 nM.

`Cc1cccc(-c2nc(Nc3ccncc3)c3sccc3n2)n1` [GW869641X] was tested, and the potency estimated from few doses [16, 20] was 418 nM.

With `CC(C)N1CCC(n2cnc(-c3ccc(F)cc3)c2-c2ccnc(N)n2)CC1` [SB-223132] the potency estimated from few doses [1, 20] was 1110 nM, the potency estimated from few doses [15, 20] was 158 nM and the potency estimated from few doses [16, 20] was 77.8 nM. For the same compound, the potency estimated from few doses [10, 20] was 735 nM, the potency estimated from few doses [11, 20] was 385 nM and the potency estimated from few doses [12, 20] was 314 nM. It also gave a potency estimated from few doses [2, 20] of 969 nM, a potency estimated from few doses [4, 20] of 1290 nM and a potency estimated from few doses [5, 20] of 1390 nM. It also gave a potency estimated from few doses [7, 20] of 964 nM and a potency estimated from few doses [9, 20] of 758 nM.

`Cl.Cl.NCC(C(=O)Nc1cc(Br)c(-c2ccnc3[nH]ccc23)s1)c1ccccc1.NCC(C(=O)Nc1cc(Br)c(-c2ccnc3[nH]ccc23)s1)c1ccccc1` (stereo not shown) [GSK1269851A] gave a potency estimated from few doses [1, 20] of 1040 nM, a potency estimated from few doses [10, 20] of 505 nM and a potency estimated from few doses [11, 20] of 94.9 nM. It also gave a potency estimated from few doses [12, 20] of 54.6 nM, a potency estimated from few doses [2, 20] of 554 nM and a potency estimated from few doses [13, 20] of 2300 nM. It also gave a potency estimated from few doses [4, 20] of 1130 nM, a potency estimated from few doses [14, 20] of 1890 nM and a potency estimated from few doses [5, 20] of 1450 nM. It also gave a potency estimated from few doses [17] of 1330 nM, a potency estimated from few doses [7, 20] of 523 nM and a potency estimated from few doses [9, 20] of 378 nM.

Work on `COc1ccc(Nc2ncc(C#N)c(Nc3ccccc3C(N)=O)n2)cc1N1CCN(C)CC1.Cl` [GSK1558669A] yielded a potency estimated from few doses ([1]; compound concentrations: 100 nM and 1000 nM (sheet 'Samples'), CATDS: 1.2086196789939699E-2) of 112 nM, a potency estimated from few doses [18] of 789 nM and a potency estimated from few doses ([2]; compound concentrations: 100 nM and 1000 nM (sheet 'Samples'), CATDS: 7.9271656911812094E-3) of 417 nM. The potency estimated from few doses ([4]; compound concentrations: 100 nM and 1000 nM (sheet 'Samples'), CATDS: 3.3781833346765697E-2) was 15.3 nM, the potency estimated from few doses ([5]; compound concentrations: 100 nM and 1000 nM (sheet 'Samples'), CATDS: 1.8195014804837699E-2) was 44.6 nM and the potency estimated from few doses ([6]; compound concentrations: 100 nM and 1000 nM (sheet 'Samples'), CATDS: 6.5501119131463198E-3) was 1000 nM. It also gave a potency estimated from few doses [19] of 1210 nM and a potency estimated from few doses ([9]; compound concentrations: 100 nM and 1000 nM (sheet 'Samples'), CATDS: 8.5191429755921595E-3) of 318 nM.

`O=C1N=C(NCCc2ccc(Cl)cc2)S/C1=C\c1ccc2ncccc2c1` [RO4498479-000] showed a potency estimated from few doses ([1]; compound concentrations: 100 nM and 1000 nM (sheet 'Samples'), CATDS: 1.01576334348417E-2) of 536 nM, a potency estimated from few doses ([10]; compound concentrations: 100 nM and 1000 nM (sheet 'Samples'), CATDS: 1.41311052368837E-2) of 277 nM and a potency estimated from few doses ([11]; compound concentrations: 100 nM and 1000 nM (sheet 'Samples'), CATDS: 1.7636169639023699E-2) of 191 nM. It also gave a potency estimated from few doses ([12]; compound concentrations: 100 nM and 1000 nM (sheet 'Samples'), CATDS: 2.15431657098582E-2) of 141 nM, a potency estimated from few doses ([2]; compound concentrations: 100 nM and 1000 nM (sheet 'Samples'), CATDS: 1.17279601666646E-2) of 393 nM and a potency estimated from few doses ([13]; compound concentrations: 100 nM and 1000 nM (sheet 'Samples'), CATDS: 8.2148610451916008E-3) of 932 nM. The potency estimated from few doses ([4]; compound concentrations: 100 nM and 1000 nM (sheet 'Samples'), CATDS: 9.27662971485879E-3) was 667 nM, the potency estimated from few doses ([14]; compound concentrations: 100 nM and 1000 nM (sheet 'Samples'), CATDS: 9.1029786610764794E-3) was 700 nM and the potency estimated from few doses ([5]; compound concentrations: 100 nM and 1000 nM (sheet 'Samples'), CATDS: 1.2314432114231401E-2) was 357 nM. For the same compound, the potency estimated from few doses ([7]; compound concentrations: 100 nM and 1000 nM (sheet 'Samples'), CATDS: 1.16822109686501E-2) was 396 nM and the potency estimated from few doses ([9]; compound concentrations: 100 nM and 1000 nM (sheet 'Samples'), CATDS: 1.22768983688542E-2) was 359 nM.

Work on `Cc1ccc2c(-c3ccncc3)c(-c3ccc(F)cc3)nn2c1.Cl` [GW461484A] yielded a potency estimated from few doses [1, 20] of 1220 nM, a potency estimated from few doses [16, 20] of 673 nM and a potency estimated from few doses [10, 20] of 754 nM. For the same compound, the potency estimated from few doses [11, 20] was 341 nM, the potency estimated from few doses [12, 20] was 275 nM and the potency estimated from few doses [2, 20] was 755 nM. The potency estimated from few doses [13, 20] was 1600 nM, the potency estimated from few doses [4, 20] was 1840 nM and the potency estimated from few doses [5, 20] was 871 nM. For the same compound, the potency estimated from few doses [7, 20] was 593 nM and the potency estimated from few doses [9, 20] was 556 nM.
